# Screening data from PubChem BioAssay.
# GAA glycogen: inhibitors or activators of human alpha-glucosidase glycogen cleavage. P10253. recombinant GAA, glycogen substrate, Amplex Red glucose oxidase fluorescence. Potency, µM (doses to about 76.4 µM), hits mostly inhibitors. actives 0.38% (n = 300,000). AID 2100;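 also: the screen sought inhibitors and activators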
#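 Natural-substrate format: glycogen cleavage by 4 nM human enzyme, glucose read by Amplex Red coupling (Ex 573, Em 610 nm). Normalized to enzyme and no-enzyme controls.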
# GAA inhib: inhibitors of human lysosomal alpha-glucosidase. purified human GAA, 4-MU-alpha-glucoside fluorescence. Potency, µM (top dose mostly 76.9 µM), hits mostly inhibitors. actives 0.005% (n = 200,000)
#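 Fluorescence at Ex 365/Em 440 nm from 4-methylumbelliferone reported enzyme activity after 20 min at room temperature. Reactions used 4 nM enzyme and 400 uM substrate at pH 5.0; curves fitted with the Hill equation.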
# aGlu spleen mod: inhibits or activates alpha-glucosidase in human spleen homogenate; P10253; Potency, µM (top dose mostly 79.9 µM), most hits filed as inhibitors; AID 2112; human spleen homogenate, 4-MU-alpha-glucoside fluorescence; actives 0.006% (n = 240,000)
#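 AC50 values come from Hill-equation fits of concentration-response data, normalized to no-enzyme and full-activity controls. Enzyme source: 1 ug human spleen homogenate; 1 mM fluorogenic 4-MU glucoside, pH 5.0 citrate buffer, 37 C, 40 min.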
# PKM2 act: activators of human pyruvate kinase M2 | P14618 | purified PKM2, Kinase-Glo ATP luminescence, activation; response scale: 0% is enzyme alone, no compound | Potency, µM (titrated, usually from 57.5 µM), hits mostly activators | actives 0.34% (n = 260,000); also: nearly all actives have a fitted effect of over 55% in size
#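 Purified hPK-M2 (>95%) run at intermediate activity with 0.1 mM ADP and 0.5 mM PEP in 50 mM imidazole pH 7.2, KCl, MgCl2; 1 h room temperature. ATP formed read by Kinase-Glo luminescence; normalized to uninhibited and no-enzyme controls.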
# GALK inhibitor: galactokinase (human) inhibition. actives 0.007% (n = 270,000). Potency, µM (top dose mostly 57.5 µM), hits mostly inhibitors. P51570. Purified GALK, Kinase-Glo residual ATP luminescence
# Target sequence (P51570 whole entry, looked up): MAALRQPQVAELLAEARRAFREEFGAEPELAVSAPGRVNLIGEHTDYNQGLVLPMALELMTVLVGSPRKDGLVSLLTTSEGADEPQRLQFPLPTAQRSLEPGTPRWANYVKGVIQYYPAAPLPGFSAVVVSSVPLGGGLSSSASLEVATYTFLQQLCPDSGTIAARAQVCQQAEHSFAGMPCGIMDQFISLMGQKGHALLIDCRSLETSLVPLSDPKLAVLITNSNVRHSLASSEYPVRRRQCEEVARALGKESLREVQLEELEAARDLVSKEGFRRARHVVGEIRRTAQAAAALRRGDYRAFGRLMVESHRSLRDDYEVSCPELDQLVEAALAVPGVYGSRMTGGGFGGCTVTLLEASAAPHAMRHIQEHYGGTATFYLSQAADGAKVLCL
#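 5 nM enzyme, 35 uM ATP, 100 uM galactose, 20 mM HEPES pH8.0, 5 mM MgCl2; 1 h RT; residual ATP by Kinase-Glo Plus luminescence, qHTS format.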
# A number is an active result; - = inactive; ? = inconclusive; . = not tested or not shown; [ ] = another dose, or the depositor's remark. In the library only some 0.63% were active in any assay of this set; here they are far more common. Calls follow the shape of the dose curve; as a rule, active = well fitted curve in the direction sought with a large enough effect; inconclusive = small, poorly fitted or top-dose-only effect, or another doubt; inactive = no such curve, though single readings can be large; an effect the other way counts as inactive or inconclusive.
SMILES,GAA glycogen,GAA inhib,aGlu spleen mod,PKM2 act,GALK inhibitor
COc1ccc(C(=O)N(Cc2sccc2C)C2CCS(=O)(=O)C2)cc1Cl (centres undefined),-,.,.,.,.
CN(C)C(/C=C/Nc1ccc(O)cc1)=C(C#N)C#N,7.94µM,-,-,-,-
COc1ccc2nc(NNC(=O)COc3ccccc3)sc2c1,5µM,-,-,-,-
O=S(=O)(c1ccc(OCC(O)CN2CCN(c3ccccc3O)CC2)cc1)N1CCOCC1 (centres undefined),6.3µM,-,-,-,-
COc1ccc(Br)cc1S(=O)(=O)NNC(=O)c1c(C)nc2ccccn12,10µM,-,-,-,-
Cc1c(CC(=O)NCCc2ccccc2)c(=O)oc2c(C)c3occ(C(C)(C)C)c3cc12,-,.,.,.,.
CCOC(=O)CNc1c(-c2ccc(O)cc2)nc2ccc(Cl)cn12,22.4µM,-,-,-,-
Brc1ccc2nc(CSc3ncn[nH]3)cn2c1,-,-,-,20µM,-
COc1ccc(NC(=O)NC(C)c2c(-n3cccc3)sc3c2CCN(C)C3)c(OC)c1 (centres undefined),-,.,.,.,.
C=CCn1c(SCC(=O)c2ccc(O)c(O)c2)nnc1-c1cccnc1,?,.,-,-,-
O=C(NCCc1ccccc1)C(=O)NCC(c1cccnc1)N1CCN(c2ccc(F)cc2)CC1 (centres undefined),-,.,.,.,.
CCOC(=O)c1ccoc1CSCC(=O)N1CCN(S(=O)(=O)c2ccc(C)cc2)CC1,-,-,-,25.1µM,-
CCOc1ccc(OCC)c(S(=O)(=O)NNC(=O)c2c(C)nc3ccccn23)c1,-,-,-,-,-
O=C(NNC(=S)Nc1ccc(Br)cc1)c1ccccc1,.,.,.,-,-
COC1=C(N)C(=O)c2nc(-c3nc(C(=O)O)c(C)c(-c4ccc(OC)c(OC)c4O)c3N)ccc2C1=O,-,-[15.4 µM],-,-,8.9µM
Cn1c(=O)c(=O)n(C)c2cc(S(=O)(=O)N3CCc4ccccc43)ccc21,-,-,-,2µM,-
CCn1c(=O)n(CC)c2cc(S(=O)(=O)Nc3ccccc3C)c(C)cc21,-,-,-,?,-
Oc1ccccc1N=Cc1c(O)ccc2oc3c(c12)CCCC3,5.6µM,.,-,-,-
CCOC(=O)c1ccc(NC(=O)CCc2c(C)nc3c(c(C)nn3-c3ccccc3)c2C)cc1,-,.,.,.,.
CCc1ccc(CNC(=O)c2ccc(-n3c(C)cc4c3CCC(C)C4)cc2)cc1 (centres undefined),-,.,.,.,.
Nc1ccc(S(=O)(=O)c2cccc(N)c2)cc1,-,-,-,-,-
CCCCN1CC(c2nc3ccccc3n2CCCCOc2cccc(C)c2C)CC1=O (centres undefined),-,.,.,.,.
Cc1cc(C)cc(NC(=O)CCN2C(=O)c3ccccc3Sc3ncccc32)c1,-,.,.,.,.
Cc1cccc(OCc2nc(CC(=O)Nc3ccc(Cl)cc3)cs2)c1,-,.,.,.,.
CCCc1cc(=O)[nH]c(Nc2ccc(O)cc2)n1,28µM,-,-,-,-
SMILES,GAA glycogen,GAA inhib,aGlu spleen mod,PKM2 act,GALK inhibitor
CCOc1ccc(NC(=S)NNC(=O)c2ccc(Br)cc2)cc1,40µM,-,-,-,-
Nc1ccc(C(=O)Oc2ccc([N+](=O)[O-])cc2)cc1,-,-,-,39.8µM,-
NCCc1ccc(O)c(O)c1,1.98µM,-[15.4 µM],-,-,-
Cc1ccc(/C=C/C(=O)Nc2sc(C)c(C)c2C(=O)OC(C)C)o1,-,-,-,15.8µM,-
O=C(c1ccccc1F)N1CCN(S(=O)(=O)c2ccc3c(c2)OCCO3)CC1,-,-[15.4 µM],-,?,-
CCOC(=O)Nc1ccc2c(c1)N(C(=O)CN(CC)CC)c1ccccc1CC2,8.91µM,.,.,-,-
c1ccc2c(c1)CCCN2Cc1nnnn1C1CCCC1,-,-,-,-,-
COc1ccc2cc(S(=O)(=O)c3ccccc3)c(=O)oc2c1,-,.,?,5.01µM,-
O=C1c2ccccc2-c2c1cccc2C(=O)N1CCN(C(=O)c2ccco2)CC1,-,-,-,16µM,-
Cc1ccc(OCCn2cc(C(=S)N3CCCC3)c3ccccc32)cc1C,-,-,-,-,-
Cc1ccc(CNC(=O)c2ccc(Cn3c(SCc4ccc(F)cc4)nc4cccnc43)cc2)o1,-,.,.,.,.
Cc1cc(=O)n(-c2ccc(O)cc2)[nH]1,14µM,-,-,-,-
CCOC(=O)N1CCN(S(=O)(=O)c2ccc(C)cc2)C1,-,-[15.4 µM],-,-,-
O=C(Cc1ccc2c(c1)OCCO2)N1CCN(S(=O)(=O)c2cccs2)CC1,-,-,-,-,-
Cc1nnc(SCc2nc(-c3ccc(Cl)cc3)no2)n1-c1ccc(F)cc1,-,.,.,.,.
CCOC(=O)CNc1c(-c2ccccc2)nc2ccc(Cl)cn12,4.47µM,-,-,-,-
